Shown are actives, neighbours in structure and some others; about 2.4% of the full set was active somewhere.
D2 antagonist – antagonists of human D2 dopamine receptor | P14416 | HEK293 TREx D2 cells, calcium flux, dopamine EC80 | inhibition, % at 10 µM | 340,000 compounds, 2% hits | AID 485344; in the data active = inhibition above about 30%; inactive = below that, where a call was filed
Target sequence (P14416 whole entry, looked up): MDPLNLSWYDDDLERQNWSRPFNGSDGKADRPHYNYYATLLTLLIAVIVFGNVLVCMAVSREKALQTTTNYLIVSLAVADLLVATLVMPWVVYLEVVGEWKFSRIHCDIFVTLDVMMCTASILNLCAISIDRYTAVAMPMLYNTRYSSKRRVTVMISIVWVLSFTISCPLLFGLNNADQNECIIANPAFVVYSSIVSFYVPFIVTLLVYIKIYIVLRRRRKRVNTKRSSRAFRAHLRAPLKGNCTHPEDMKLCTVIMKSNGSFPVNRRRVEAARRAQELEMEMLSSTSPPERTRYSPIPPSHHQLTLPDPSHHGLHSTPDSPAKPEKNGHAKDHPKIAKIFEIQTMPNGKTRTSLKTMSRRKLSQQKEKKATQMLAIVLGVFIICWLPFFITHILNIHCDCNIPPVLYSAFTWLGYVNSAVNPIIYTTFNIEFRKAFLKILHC
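Calcium flux kinetic readout in an inducible HEK293 TREx D2 line plated overnight at 30 C. After 180 s compound exposure, an EC80 dopamine challenge follows with another 180 s kinetic read to detect antagonism.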
D2 PAM-1 – potentiates the human D2 dopamine receptor allosterically | potentiation, % (concentration not given with the values) | DiscoveRx D2 beta-arrestin cells, luminescence, 90 min; 100% = 57 uM dopamine signal | P14416 | 360,000 compounds, 0.23% hits; in the data active = potentiation above about 50%; inconclusive = mostly about 30% to 49%
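PathHunter beta-arrestin assay in DiscoveRx D2 cells. Compounds were added with an EC20 of dopamine (50 nM final) for 90 min at 37 deg C. Luminescence was read 1 h after detection reagent, with 57 uM dopamine as the EC100 control.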
D2 PAM-2 – positive allosteric modulators of human D2 dopamine receptor | potentiation, % at 10 µM | HEK293 T-REx D2, calcium flux, EC20 dopamine potentiation | 340,000 compounds, 0.34% hits;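 active = potentiation over 3 SD above the plate norm, cut at about 30% in these data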
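Cells plated with tetracycline inducer and held overnight at 30 C; calcium dye loaded 30–90 min at room temperature; baseline taken, compound added and read 180 s; EC20 dopamine then added and read 180 s.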
D2 ag-1 – D2 dopamine receptor (human) agonism | P14416 | HEK293 T-REx D2 cells, calcium flux agonist mode | activation, % at 2 µM | 340,000 compounds, 0.53% hits | AID 485358;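 active = activation over 3 SD above normal in the single-dose calcium agonist read, cut at about 30% in these data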
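In this primary screen, compounds producing a positive calcium signal within 180 s of addition to tetracycline-induced, force-coupled HEK293 Trex D2 cells are flagged; cells are dye-loaded with a no-wash calcium kit beforehand.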
D2 ag-2 – activates the human D2 dopamine receptor; activation, % (no concentration beside the values); P14416; DiscoveRx PathHunter D2 beta-arrestin, luminescence, 90 min; 100% = 57 uM dopamine signal; 360,000 compounds, 0.084% hits; AID 624465; in the data active = activation above about 40%; inconclusive = between about 15% and that limit
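Agonist mode: compounds alone added to overnight-plated D2 PathHunter cells for 90 min at 37 C, with 57 uM final dopamine (EC100) defining full response. Beta-arrestin recruitment detected by chemiluminescent reagent, read after 1 h at ambient temperature.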
A number is an active result; - = inactive; ? = inconclusive; . = no result shown.

SMILES	D2 antagonist	D2 PAM-1	D2 PAM-2	D2 ag-1	D2 ag-2
N#CCCN(C(=O)COC(=O)c1cccc(S(=O)(=O)N2CCCC2)c1)c1ccc(F)cc1	-	-	-	-	-
Cc1cccc(Nc2c3c(nc4nncn24)CCC3)c1C	.	.	-	-	.
Cc1ccc(OCCn2c(-c3ccc(Cl)cc3)nc3ccccc3c2=O)c(C)c1	.	.	-	-	.
CS(=O)(=O)N(CC(=O)N1CCOCC1)c1cccc(Cl)c1	.	-	.	.	-
CCOC(=O)Nc1ccc2c(c1)nc(CN1CCCCC1)n2C	31	.	-	-	.
CC(S(=O)(=O)c1ccccc1)S(=O)(=O)c1ccccc1	.	-	.	.	-
CCOc1ccc(NC(=O)C23CC4CC(C2)CC(c2ccccc2)(C4)C3)cc1	31	-	-	-	-
O=C(Nc1ccc2c(c1)OCCO2)c1cccc2nc3ccccc3nc12	-	-	34.3	-	-
Cc1ccc(S(=O)(=O)NC(=O)c2ccc(Br)o2)c(C)c1	31.5	-	-	-	-
CN(C(=O)c1ccc(C#N)cc1)c1nnc(-c2ccccn2)s1	-	-	-	-	-
COc1ccccc1-c1nn(CCC(=O)Nc2cccc(C(C)=O)c2)c2nc(C)cc(C)c12	.	.	-	-	.
CC[C@@H](C(=O)[C@@H](C)[C@@H](O)[C@H](C)[C@@H]1O[C@@H]([C@@H](CC)C(=O)O)CC[C@@H]1C)[C@H]1O[C@]2(C=C[C@@H](O)[C@]3(CC[C@@](C)([C@H]4CC[C@](O)(CC)[C@H](C)O4)O3)O2)[C@H](C)C[C@@H]1C	.	64	.	.	-
COc1cc(NS(=O)(=O)c2ccc3c(c2)CCN3S(C)(=O)=O)cc(OC)c1	.	.	-	-	.
COc1ccc(/C=N/Nc2nnc(-c3ncc[nH]3)c3ccccc23)cc1	47	-	-	-	-
COCc1c(C(=O)N2CCN(Cc3ccc(C#N)cc3)CC2)oc2ccccc12	-	-	-	-	-
COc1cc(/C=C2\S/C(=N/S(=O)(=O)Cc3ccccc3)NC2=O)c([N+](=O)[O-])cc1OC	.	-	-	.	-
COc1ccccc1-c1cc(C(=O)NCc2cccs2)no1	76	-	-	-	-
CCn1c(COc2cccc3ccccc23)nnc1SCC(N)=O	-	-	37	-	-
COc1cc(OC)cc(C(=O)NCC(=O)Nc2ccc(OC)c(Cl)c2)c1	36.8	-	-	-	-
COCC(=O)N(Cc1cc2ccc(C)c(C)c2n2nnnc12)C1CCCC1	-	-	37	-	-
COc1ccc(NC(=O)c2cc(S(=O)(=O)N3CCCC3)cn2C)cc1Cl	38	-	-	-	-
O=C(C1CCN(S(=O)(=O)Cc2ccccc2)CC1)N1CCN(c2cccc(Cl)c2)CC1	.	.	-	-	.
S=C(NCc1ccco1)Nc1ccccc1	31	-	-	-	-
O=C(Nc1cc2c(cc1C(=O)c1ccccc1Br)OCCO2)c1cccc(Cl)c1	.	.	-	-	.
Cc1cccc(-n2c(=O)c3c(n4cnnc24)-c2ccccc2CC32CCCCC2)c1	31.4	-	40.5	-	-
SMILES	D2 antagonist	D2 PAM-1	D2 PAM-2	D2 ag-1	D2 ag-2
CCCN1CNc2c(c(=O)[nH]c(=S)n2-c2ccccc2Cl)C1	-	-	67.6	-	-
CCCCn1c(=N)c(S(=O)(=O)c2ccc(Cl)cc2)cc2c(=O)n3cccc(C)c3nc21	.	.	-	-	.
Cc1cc(C(=O)NCCCN2CCN(c3cc(Cl)ccc3C)CC2)n(-c2ccccc2)n1	47	-	-	-	-
CCCCN(CCCNC(=O)c1c(C)oc2nc[nH]c(=O)c12)Cc1ccccc1	.	.	-	-	.
CC1CCN(S(=O)(=O)c2ccc3c(c2)N(CC(=O)NC(C)C)C(=O)CO3)CC1	.	.	-	-	.
COc1ccc(NC(=O)c2nnn(Cc3nc(-c4cc(Br)ccc4OC)oc3C)c2C)cc1	.	.	-	-	.
Cc1ccc(CN2C3CCCC2CC(NC(=O)c2ccc(F)cc2)C3)cc1 (stereo not given)	92	-	-	-	-
Cc1cccc(NC(=O)COC(=O)c2cccc3c2C(=O)c2ccccc2C3=O)c1C	-	90	-	-	?
O=C(Nc1ccc(F)cc1)C(c1ccccc1)N1CCN(S(=O)(=O)c2ccc3ccccc3c2)CC1 (stereo not given)	37	-	-	-	-
CCn1cc(C(=O)N2CCN(c3ccc(OC)cc3)CC2)c(=O)c2cc(S(=O)(=O)N(C)C3CCCCC3)ccc21	.	.	-	-	.
CCOc1ccc(CNc2cc(C)nc3nc(-c4cccc(C)c4)nn23)cc1OC	.	.	-	-	.
CC(CCc1ccccc1)NC(=O)COC(=O)c1ccc([N+](=O)[O-])cc1 (stereo not given)	-	-	38	-	-
COc1cccc(C(=O)n2nc(-c3cccnc3)nc2NCc2ccc(F)cc2)c1	.	.	-	-	.
CCS(=O)(=O)N1CCN(c2ccccc2F)CC1	-	-	-	-	-
Cc1c(C(=O)N(C)C)sc2c1c(=O)n(-c1ccc(Cl)c(Cl)c1)c(=O)n2CC(=O)Nc1cccc(C(F)(F)F)c1	.	.	-	-	.
O=[N+]([O-])c1ccc(N2CCCC2)cc1NC(c1ccccc1)c1ccccc1	30	-	-	-	-
Cc1ccc(NC(=O)CCCn2c(=O)oc3ccccc32)c(O)c1	-	-	-	-	-
O=C(Nc1cc(C(F)(F)F)ccc1N1CCOCC1)c1cncc(Br)c1	31	-	-	-	-
O=C(c1cc2c(s1)-c1ccccc1OC2)N1CCc2ccccc2C1	33.1	-	-	-	-
O=C(O)CCc1ccc(-c2ccc(Cl)cc2)n1CC(=O)O	-	-	-	-	-
CC(=O)Nc1ccc(NC(=O)c2c(C)nn(-c3ccccc3)c2-n2cccc2)cc1	.	.	-	-	.
O=C(Nc1nnc(S(=O)(=O)N2CCOCC2)s1)c1ccccc1F	-	-	-	-	-
Oc1ccc2nnc3c(Br)cnn3c2c1	-	-	-	53	?
Cn1nnnc1SCCCNCc1cccc(OCc2ccccc2)c1	.	.	-	-	.
CCOC(=O)N1CC=C2C(C#N)=C(N)C(C#N)(C#N)[C@H](c3cccs3)C2C1 (stereo not given in full)	-	-	72	-	-
SMILES	D2 antagonist	D2 PAM-1	D2 PAM-2	D2 ag-1	D2 ag-2
Nc1nnc(SCC(=O)NNC(=O)c2ccc(F)cc2)s1	-	-	-	-	-
CCCn1cnc2c(N)c(C)c(C)cc21	32	-	-	-	-
CCN1CCc2c(sc(NC(=O)c3ccc(S(=O)(=O)N(C)c4ccccc4)cc3)c2C(=O)NC)C1	-	-	-	38.1	-
CCOC(=O)C1(CCc2ccccc2)CCN(Cc2cnc(N(C)C)s2)CC1	51	-	-	-	-
c1cncc(CSc2ccc(-c3cccnc3)nn2)c1	-	-	-	-	-
CCOc1ccc(NC(=O)CN(c2ccc(OC)c(OC)c2)S(=O)(=O)c2ccc(C)cc2)cc1	55	-	-	-	-
